From ChEMBL document CHEMBL1157539, “Thousands of chemical starting points for antimalarial lead identification” (Nature, 2010) come the findings set out here.

What all share (format): functional
The subject of experiment [1] is Plasmodium falciparum. Briefly: GSK_TCMDC: Inhibition of Plasmodium falciparum 3D7 in whole red blood cells, using parasite LDH activity as an index of growth. Test compounds present at 2uM.
The test system of experiment [2] is Plasmodium falciparum. Briefly: GSK_TCMDC: Inhibition of Plasmodium falciparum Dd2 in whole red blood cells, using parasite LDH activity as an index of growth. Test compounds present at 2uM.
In the next experiment the test system is HepG2. Briefly: GSK_TCMDC: Percent inhibition of human HepG2 cell line. Test compounds present at 10uM.

For orientation: Inhibition means the change of the read-out against control, counted positive when it falls. A low value points to a weak effect. Consider `CN1CCCN(Cc2ccc(-c3cccc(NC(=O)c4cccc(C#N)c4)c3)cc2)CC1.O=C(O)C(F)(F)F`, for which the Inhibition is 100% in the experiment with Plasmodium falciparum [1], 64% with Plasmodium falciparum [2] and 17% in the experiment with HepG2.

Regarding `CS(=O)(=O)Nc1cccc(-c2cnc3[nH]cc(-c4ccc(CN)cc4)c3c2)c1`, the Inhibition with Plasmodium falciparum [1] amounted to 98%; in the experiment on Plasmodium falciparum [2], 95%; in the experiment with HepG2, 27%.

In the case of `Cc1cc(-c2ccc(CNC3Cc4ccccc4C3)cc2)ccc1S(=O)(=O)NCCN1CCCC1.O=C(O)C(F)(F)F`, the values for the Inhibition in the experiment with Plasmodium falciparum [1], with Plasmodium falciparum [2] and in the experiment on HepG2 were 100%, 73% and 99%, respectively.

With `O=C(c1cc(-c2ccco2)n[nH]1)N1CCN(S(=O)(=O)c2ccc(Br)cc2)CC1`, the Inhibition is listed as 95% in the experiment on Plasmodium falciparum [1], 90% with Plasmodium falciparum [2] and 1% with HepG2.

`CC1SC(=S)NC1C(=O)O` (configuration not stated): the Inhibition is listed as 94% in the experiment with Plasmodium falciparum [1], 0% in the experiment with Plasmodium falciparum [2] and 3% in the experiment on HepG2.

Turning to `CCn1c(SCc2ccc(F)cc2)nc2sc3c(c2c1=O)CCN(C)C3`, the Inhibition in the experiment on Plasmodium falciparum [1] came out at 95%; in the experiment on Plasmodium falciparum [2], 81%; in the experiment on HepG2, 2%.

`CCN(CC)CCCN(CCCN(CC)CC)c1cc(C)nc(Nc2ccc3cc(Br)ccc3c2)n1.Cl`: the figures for the Inhibition in the experiment with Plasmodium falciparum [1], in the experiment on Plasmodium falciparum [2] and with HepG2 were 100%, 73% and 12%, respectively.

For the compound `CCOc1ccc2c(=NN=Cc3ccc(F)cc3)cc(C)[nH]c2c1`, the results for the Inhibition with Plasmodium falciparum [1], in the experiment on Plasmodium falciparum [2] and with HepG2 were 100%, 99% and 22%, respectively.

For `O=C(NCCCN1CCC(N2CCCCC2)CC1)c1ccc2nc(N3CCCCC3)sc2c1`, the Inhibition turned out to be 89% in the experiment on Plasmodium falciparum [1], 20% in the experiment on Plasmodium falciparum [2] and 11% in the experiment with HepG2.

With `CC(C)n1nc(C(=O)N2CCN(c3ccccc3)CC2)c2ccccc2c1=O`, the results for the Inhibition in the experiment with Plasmodium falciparum [1], in the experiment with Plasmodium falciparum [2] and in the experiment on HepG2 were 96%, 3% and 34%, respectively.

Regarding `C[C@@H](Oc1cc(-n2cnc3cc(SCCN4CCN(C)CC4)ccc32)sc1C(N)=O)c1ccccc1Cl`, the Inhibition with Plasmodium falciparum [1] worked out at 90%; in the experiment on Plasmodium falciparum [2], 65%; in the experiment on HepG2, 46%.

As to `Cc1[nH]c(C)c(-c2ccc(OCc3cc(F)cc(F)c3)nc2)c(=O)c1Cl`, the Inhibition in the experiment with Plasmodium falciparum [1] is 97%; in the experiment on Plasmodium falciparum [2], 97%; in the experiment with HepG2 it was 20%.

Take `COc1ccccc1Cn1ccnc1SCC(=O)Nc1cc(C(F)(F)F)ccc1Cl`: the Inhibition was 96% with Plasmodium falciparum [1], 97% in the experiment with Plasmodium falciparum [2] and 12% in the experiment on HepG2.

Turning to `O=C(CCN1C(=O)c2ccccc2C1=O)N1CCN(CC=Cc2ccccc2)CC1`, the figures for the Inhibition in the experiment with Plasmodium falciparum [1], in the experiment with Plasmodium falciparum [2] and in the experiment with HepG2 were 87%, 3% and 10%, respectively.

Regarding `CC(C)Cn1cc(C2CCN(CCN3CCC(CNC(=O)c4ccc(NC(=O)c5ccc(Cl)cc5)cc4)CC3)CC2)c2ccccc21`, the figures for the Inhibition in the experiment on Plasmodium falciparum [1], in the experiment on Plasmodium falciparum [2] and with HepG2 were 100%, 99% and 28%, respectively.

Regarding `COc1ccccc1C1CCN(C2CCC(NC(=O)/C=C/c3cc(F)c(F)cc3F)CC2)CC1` (configuration not stated), the Inhibition in the experiment on Plasmodium falciparum [1] is given as 85%; with Plasmodium falciparum [2], 0%; in the experiment with HepG2, 39%.

Regarding `CCc1cccc2c(C#N)cn(CC(=O)Nc3ccc(OC)cc3)c12`, the Inhibition in the experiment on Plasmodium falciparum [1] is 97%; with Plasmodium falciparum [2], 76%; in the experiment on HepG2 it was 0%.

As for `CC(C)=CCN1CCC(C(=O)Nc2ccc(-c3nc4ccccc4[nH]3)cc2)CC1`, the Inhibition with Plasmodium falciparum [1] was determined as 95%; in the experiment on Plasmodium falciparum [2] it was 0%; in the experiment on HepG2, 0%.

For the compound `Cc1ccc(-c2nc3cc(C(=O)NC4CCN(Cc5ccccc5)CC4)ccc3[nH]2)cc1`, the Inhibition with Plasmodium falciparum [1] is reported as 100%; in the experiment on Plasmodium falciparum [2] it was 53%; in the experiment on HepG2, 20%.

As to `Cc1cc(NC(=O)c2sc3ccccc3c2O)no1`, the Inhibition in the experiment on Plasmodium falciparum [1] came to 96%; in the experiment on Plasmodium falciparum [2], 25%; in the experiment with HepG2 it was 6%.

For the compound `COc1cc(CNCCCNc2nc(=O)c3sccc3[nH]2)c2[nH]cc(Cl)c2c1.CS(=O)(=O)O`, the Inhibition was determined as 96% in the experiment with Plasmodium falciparum [1], 0% in the experiment with Plasmodium falciparum [2] and 29% in the experiment on HepG2.

With `OC(CNc1ccnc(Nc2cccc(Cl)c2)n1)c1cccc(F)c1` (configuration not stated), the Inhibition with Plasmodium falciparum [1] stood at 90%; in the experiment with Plasmodium falciparum [2] it was 29%; in the experiment with HepG2 it was 16%.

With `CCC[C@@H]1CCN[C@H]([C@H](O)c2ccnc3ccc(OC)cc23)C1.Cl`, the Inhibition was determined as 99% in the experiment on Plasmodium falciparum [1], 69% in the experiment on Plasmodium falciparum [2] and 0% in the experiment on HepG2.

With `CN1CCC(C(=O)N(Cc2ccc(-c3ccc(CNCCc4ccc(S(C)(=O)=O)cc4)cn3)cc2)C2CCN(Cc3ccccc3)CC2)CC1.O=C(O)C(F)(F)F`, the Inhibition in the experiment on Plasmodium falciparum [1] is 100%; in the experiment with Plasmodium falciparum [2], 95%; with HepG2, 11%.

Take `O=C(NCCCCN1CCC(c2ccc(C(F)(F)F)cc2C(F)(F)F)CC1)c1ccc(NC(=O)c2ccc(Cl)cc2)cc1`: the Inhibition in the experiment on Plasmodium falciparum [1] was found to be 99%; in the experiment on Plasmodium falciparum [2], 59%; with HepG2, 4%.

Regarding `COc1c(C2CCN(CCCCNC(=O)c3ccc(-c4ccc(Cl)cc4)c(O)c3)CC2)ccc2c1CCCC2`, the values for the Inhibition with Plasmodium falciparum [1], in the experiment on Plasmodium falciparum [2] and with HepG2 were 100%, 99% and 91%, respectively.

Consider `Brc1cc(CNCCCNc2nc3ccccc3[nH]2)sc1Br.Cl`, for which the Inhibition worked out at 100% in the experiment with Plasmodium falciparum [1], 21% in the experiment on Plasmodium falciparum [2] and 10% with HepG2.

Regarding `O=C(Nc1ccc(Cl)c(C(F)(F)F)c1)Nc1ccc(Cl)c(C(F)(F)F)c1`, the Inhibition in the experiment with Plasmodium falciparum [1] is 94%; in the experiment with Plasmodium falciparum [2], 96%; in the experiment with HepG2, 1%.

Consider `CCCc1ccc(S(=O)(=O)NC2CCN(c3ccnc(Nc4ccc(F)cc4)n3)C2)cc1` (configuration not stated), for which the Inhibition in the experiment on Plasmodium falciparum [1] was 95%; in the experiment on Plasmodium falciparum [2], 56%; with HepG2 it was 40%.
